In the supplement of paper PMC4466140:

B1: unnamed (peptide)
chain: SKIRPTPRKPSRMAT
B2: unnamed (peptide)
chain: SHRLWLYAAPKRPKT
B3: unnamed (peptide)
chain: SRYRRPLTLLLLKPF

Target: AgAbp1
Experiment: SPOT peptide array binding signal intensity (averaged, normalized) (arbitrary units (background-subtracted, floor 0; scale differs between SH3 domains)); higher = stronger binding of the SH3 domain to the peptide
Procedure, shortened: (§1)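 Detection of bound protein relied on anti-GST antibody, an HRP anti-mouse secondary and luminol, with imaging and quantification in Genespotter. The bound protein was GST-fused SH3 domains from four yeast species, incubated at 10 μg/ml overnight at 4°C in TBS-based blocking buffer on cellulose membranes carrying synthetic 15-mer peptides with cysteines replaced by serines. Binding signal is normalized, background-subtracted spot intensity averaged over replicates, in arbitrary units that differ between domains.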

Binder | SPOT peptide array binding signal intensity
B1 | 1550
B2 | 15.5

Target: AgBbc1
Experiment: as above
Procedure, shortened: as §1

Binder | SPOT peptide array binding signal intensity
B1 | 642
B2 | 42

Target: AgBem1-D1
Experiment: as above
Procedure, shortened: as §1

Binder | SPOT peptide array binding signal intensity
B1 | 47
B2 | 110

Target: AgBzz1-D1
Experiment: as above
Procedure, shortened: as §1

Binder | SPOT peptide array binding signal intensity
B1 | 77
B2 | 46

Target: AgBzz1-D2
Experiment: as above
Procedure, shortened: as §1

Binder | SPOT peptide array binding signal intensity
B1 | 53
B2 | 42

Target: AgCyk3
Experiment: as above
Procedure, shortened: as §1

Binder | SPOT peptide array binding signal intensity
B1 | 3
B2 | 0.5

Target: AgFus1
Experiment: as above
Procedure, shortened: as §1

Binder | SPOT peptide array binding signal intensity
B1 | 40
B2 | 296

Target: AgHof1
Experiment: as above
Procedure, shortened: as §1

Binder | SPOT peptide array binding signal intensity
B1 | 69.2
B2 | 26

Target: AgHse1
Experiment: as above
Procedure, shortened: as §1

Binder | SPOT peptide array binding signal intensity
B1 | 263
B2 | 5

Target: AgLsb1
Experiment: as above
Procedure, shortened: as §1

Binder | SPOT peptide array binding signal intensity
B1 | 69.2
B2 | 0.5

Target: AgLsb4
Experiment: as above
Procedure, shortened: as §1

Binder | SPOT peptide array binding signal intensity
B1 | 176
B2 | 28.5

Target: AgMyo5
Experiment: as above
Procedure, shortened: as §1

Binder | SPOT peptide array binding signal intensity
B1 | 7
B2 | 5.5

Target: AgNbp2
Experiment: as above
Procedure, shortened: as §1

Binder | SPOT peptide array binding signal intensity
B1 | 1050
B2 | 29.5

Target: AgRvs167
Experiment: as above
Procedure, shortened: as §1

Binder | SPOT peptide array binding signal intensity
B1 | 9.17
B2 | 2

Target: AgSho1
Experiment: as above
Procedure, shortened: as §1

Binder | SPOT peptide array binding signal intensity
B1 | 39.5
B2 | 23.5

Target: AgSla1-D1-D2
Experiment: as above
Procedure, shortened: as §1

Binder | SPOT peptide array binding signal intensity
B1 | 100
B2 | 44

Target: AgSla1-D3
Experiment: as above
Procedure, shortened: as §1

Binder | SPOT peptide array binding signal intensity
B1 | 23.8
B2 | 11

Target: CaAbp1-D1
Experiment: as above
Procedure, shortened: as §1

Binder | SPOT peptide array binding signal intensity
B1 | 3050
B2 | 63

Target: CaAbp1-D2
Experiment: as above
Procedure, shortened: as §1

Binder | SPOT peptide array binding signal intensity
B1 | 5280
B2 | 37.5

Target: CaBbc1
Experiment: as above
Procedure, shortened: as §1

Binder | SPOT peptide array binding signal intensity
B1 | 806
B2 | 100

Target: CaBem1-D1
Experiment: as above
Procedure, shortened: as §1

Binder | SPOT peptide array binding signal intensity
B1 | 34.5
B2 | 52

Target: CaBzz1-D1
Experiment: as above
Procedure, shortened: as §1

Binder | SPOT peptide array binding signal intensity
B1 | 270
B2 | 73

Target: CaBzz1-D2
Experiment: as above
Procedure, shortened: as §1

Binder | SPOT peptide array binding signal intensity
B1 | 208
B2 | 38.5

Target: CaCyk3
Experiment: as above
Procedure, shortened: as §1

Binder | SPOT peptide array binding signal intensity
B1 | 108
B2 | 7

Target: CaFus1
Experiment: as above
Procedure, shortened: as §1

Binder | SPOT peptide array binding signal intensity
B1 | 208
B2 | 266

Target: CaHof1
Experiment: as above
Procedure, shortened: as §1

Binder | SPOT peptide array binding signal intensity
B1 | 2.5
B2 | 0.5

Target: CaHse1
Experiment: as above
Procedure, shortened: as §1

Binder | SPOT peptide array binding signal intensity
B1 | 30.5
B2 | 26.2

Target: CaLsb1
Experiment: as above
Procedure, shortened: as §1

Binder | SPOT peptide array binding signal intensity
B1 | 2.75
B2 | 1.5

Target: CaLsb4
Experiment: as above
Procedure, shortened: as §1

Binder | SPOT peptide array binding signal intensity
B1 | 2040
B2 | 48

Target: CaMyo5
Experiment: as above
Procedure, shortened: as §1

Binder | SPOT peptide array binding signal intensity
B1 | 8.5
B2 | 18

Target: CaNbp2
Experiment: as above
Procedure, shortened: as §1

Binder | SPOT peptide array binding signal intensity
B1 | 437

Target: CaRvs167
Experiment: as above
Procedure, shortened: as §1

Binder | SPOT peptide array binding signal intensity
B1 | 110

Target: CaRvs167-3
Experiment: as above
Procedure, shortened: as §1

Binder | SPOT peptide array binding signal intensity
B1 | 23

Target: CaSho1
Experiment: as above
Procedure, shortened: as §1

Binder | SPOT peptide array binding signal intensity
B1 | 60

Target: CaSla1-D1-D2
Experiment: as above
Procedure, shortened: as §1

Binder | SPOT peptide array binding signal intensity
B1 | 1470

Target: CaSla1-D3
Experiment: as above
Procedure, shortened: as §1

Binder | SPOT peptide array binding signal intensity
B1 | 104

Target: ScAbp1
Experiment: as above
Procedure, shortened: as §1

Binder | SPOT peptide array binding signal intensity
B1 | 1260

Target: ScBbc1
Experiment: as above
Procedure, shortened: as §1

Binder | SPOT peptide array binding signal intensity
B1 | 73.5

Target: ScBem1-D1
Experiment: as above
Procedure, shortened: as §1

Binder | SPOT peptide array binding signal intensity
B1 | 14

Target: ScBzz1-D1
Experiment: as above
Procedure, shortened: as §1

Binder | SPOT peptide array binding signal intensity
B1 | 32.5

Target: ScBzz1-D2
Experiment: as above
Procedure, shortened: as §1

Binder | SPOT peptide array binding signal intensity
B1 | 39

Target: ScCyk3
Experiment: as above
Procedure, shortened: as §1

Binder | SPOT peptide array binding signal intensity
B1 | 25

Target: ScFus1
Experiment: as above
Procedure, shortened: as §1

Binder | SPOT peptide array binding signal intensity
B1 | 21

Target: ScHof1
Experiment: as above
Procedure, shortened: as §1

Binder | SPOT peptide array binding signal intensity
B1 | 10

Target: ScHse1
Experiment: as above
Procedure, shortened: as §1

Binder | SPOT peptide array binding signal intensity
B1 | 1130

Target: ScLsb1
Experiment: as above
Procedure, shortened: as §1

Binder | SPOT peptide array binding signal intensity
B1 | 328

Target: ScLsb2
Experiment: as above
Procedure, shortened: as §1

Binder | SPOT peptide array binding signal intensity
B1 | 3.5

Target: ScLsb3
Experiment: as above
Procedure, shortened: as §1

Binder | SPOT peptide array binding signal intensity
B1 | 2130

Target: ScLsb4
Experiment: as above
Procedure, shortened: as §1

Binder | SPOT peptide array binding signal intensity
B1 | 117

Target: ScMyo3
Experiment: as above
Procedure, shortened: as §1

Binder | SPOT peptide array binding signal intensity
B1 | 0.5

Target: ScMyo5
Experiment: as above
Procedure, shortened: as §1

Binder | SPOT peptide array binding signal intensity
B1 | 4

Target: ScNbp2
Experiment: as above
Procedure, shortened: as §1

Binder | SPOT peptide array binding signal intensity
B1 | 1100

Target: ScPex13
Experiment: as above
Procedure, shortened: as §1

Binder | SPOT peptide array binding signal intensity
B1 | 124

Target: ScRvs167
Experiment: as above
Procedure, shortened: as §1

Binder | SPOT peptide array binding signal intensity
B1 | 865

Target: ScSho1
Experiment: as above
Procedure, shortened: as §1

Binder | SPOT peptide array binding signal intensity
B1 | 346

Target: ScSla1-D1-D2
Experiment: as above
Procedure, shortened: as §1

Binder | SPOT peptide array binding signal intensity
B1 | 2180

Target: ScSla1-D3
Experiment: as above
Procedure, shortened: as §1

Binder | SPOT peptide array binding signal intensity
B1 | 202

Target: SpAbp1-D1
Experiment: as above
Procedure, shortened: as §1

Binder | SPOT peptide array binding signal intensity
B1 | 1300

Target: SpBbc1
Experiment: as above
Procedure, shortened: as §1

Binder | SPOT peptide array binding signal intensity
B1 | 27.5

Target: SpBzz1-D1
Experiment: as above
Procedure, shortened: as §1

Binder | SPOT peptide array binding signal intensity
B1 | 284

Target: SpBzz1-D2
Experiment: as above
Procedure, shortened: as §1

Binder | SPOT peptide array binding signal intensity
B1 | 1.5
B3 | ≤ 0

Target: SpCyk3
Experiment: as above
Procedure, shortened: as §1

Binder | SPOT peptide array binding signal intensity
B1 | 6
B3 | 4

Target: SpHof1
Experiment: as above
Procedure, shortened: as §1

Binder | SPOT peptide array binding signal intensity
B1 | 107
B3 | 144

Target: SpHof1-2
Experiment: as above
Procedure, shortened: as §1

Binder | SPOT peptide array binding signal intensity
B1 | 43
B3 | 21.8

Target: SpHof1-3
Experiment: as above
Procedure, shortened: as §1

Binder | SPOT peptide array binding signal intensity
B1 | 235
B3 | 686

Target: SpHse1
Experiment: as above
Procedure, shortened: as §1

Binder | SPOT peptide array binding signal intensity
B1 | 180
B3 | 643

Target: SpLsb1
Experiment: as above
Procedure, shortened: as §1

Binder | SPOT peptide array binding signal intensity
B1 | 5
B3 | 3

Target: SpLsb4
Experiment: as above
Procedure, shortened: as §1

Binder | SPOT peptide array binding signal intensity
B1 | 3850
B3 | 67

Target: SpMyo1
Experiment: as above
Procedure, shortened: as §1

Binder | SPOT peptide array binding signal intensity
B1 | 9.5
B3 | 4.5

Target: SpNbp2
Experiment: as above
Procedure, shortened: as §1

Binder | SPOT peptide array binding signal intensity
B1 | 178
B3 | 374

Target: SpPex13
Experiment: as above
Procedure, shortened: as §1

Binder | SPOT peptide array binding signal intensity
B1 | 30
B3 | 11.5

Target: SpRvs167
Experiment: as above
Procedure, shortened: as §1

Binder | SPOT peptide array binding signal intensity
B1 | 957
B3 | 13.8

Target: SpSla1-D1-D2
Experiment: as above
Procedure, shortened: as §1

Binder | SPOT peptide array binding signal intensity
B1 | 33
B3 | 5

Target: SpSla1-D3
Experiment: as above
Procedure, shortened: as §1

Binder | SPOT peptide array binding signal intensity
B1 | 49.5
B3 | 6.5
